# Data from PubChem BioAssay (NCI).
# Compounds without any hit were thinned out: in the full panel of roughly 83,000, 20% have a hit.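 The endpoint reported here, percent growth, reads 100 for growth as untreated, 0 for no net growth and -100 for all cells dead.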 Values without a mark were called inactive. The source made the active and inactive calls. How the source made its calls: active means growth percent below 10; inactive means the rest.
# Experiments:
# Test in all cases: NCI-60 one-dose screen, 48 h (100 = growth as untreated, 0 = no growth, -100 = all killed)
# Settings in all cases: 10 µM unless noted
# HCT-15 colon = tested on: HCT-15 colon
# HT29 colon = tested on: HT29 colon
# SNB-75 CNS = tested on: SNB-75 CNS
# SNB-19 CNS = tested on: SNB-19 CNS
# U251 CNS = tested on: U251 CNS
# PC-3 prostate = tested on: PC-3 prostate
# SK-MEL-5 melanoma = tested on: SK-MEL-5 melanoma
# UACC-62 melanoma = tested on: UACC-62 melanoma
# LOX IMVI melanoma = tested on: LOX IMVI melanoma
# SK-MEL-28 melanoma = tested on: SK-MEL-28 melanoma
Compound,growth (HCT-15 colon),growth (HT29 colon),growth (SNB-75 CNS),growth (SNB-19 CNS),growth (U251 CNS),growth (PC-3 prostate),growth (SK-MEL-5 melanoma),growth (UACC-62 melanoma),growth (LOX IMVI melanoma),growth (SK-MEL-28 melanoma) [%]
O=C(/C=C\c1ccc(OCCCCCC[P+](c2ccccc2)(c2ccccc2)c2ccccc2)cc1)c1ccc2c(c1)OCCO2,22%,-17.5% (active),-40.4% (active),16.2%,-58.5% (active),6.58% (active),-98.3% (active),-18.1% (active),-68.2% (active),–
[O-][n+]1ccccc1CCN(O)CCc1cccc[n+]1[O-],99.3%,98.5%,85.4%,102%,105%,91.8%,95.3%,99%,97.9%,–
Cc1ccc(O)c(C(=O)O)c1,104%,102%,107%,109%,92.6%,104%,105%,104%,101%,114
C(=N\Nc1ncc(-c2cc3cc4c(cc3o2)OCO4)s1)/c1c[nH]c2ccccc12,6.56% (active),23.2%,-0.264% (active),3.35% (active),-10% (active),1.87% (active),5.79% (active),1.76% (active),-94% (active),30.9
Cc1ccc(S(=O)(=O)Nc2ccc(Cl)cc2)cc1,107%,112%,82.7%,96.9%,96.4%,87.2%,106%,77.2%,95.1%,–
NC(=O)c1cccc(-c2ccccc2N2CCCCC2)c1,101%,95.2%,99.7%,93%,98.3%,83.9%,100%,85%,98.5%,–
COc1cc2nc(-c3ccc(C(F)(F)F)cc3)cc(OCCCN3CCCCC3)c2cc1OC,9.99% (active),15.8%,-10.6% (active),62.5%,49.6%,43.2%,15.5%,-34.7% (active),-28.5% (active),51.4
CCCCCN1C=C/C(=C\C(=O)N(C)c2cccc3ccccc23)c2ccccc21,101%,90%,103%,99.7%,95.8%,94.4%,98.3%,87.4%,97.8%,–
COc1ccc(C(O)c2cc3c(N)c(C(=O)Nc4ccccc4)sc3nc2C)cc1 (centres undefined),9.94% (active),-22% (active),-7.27% (active),24.6%,5.4% (active),17.4%,-31.9% (active),19.6%,34.6%,68.1
NC(=O)c1cccc(-c2cc(C(N)=O)ccc2Cl)c1,33.8%,8.86% (active),-19.6% (active),41.6%,19.1%,29.6%,14.9%,35.7%,42.1%,–
CC(C)C1C2=C(NCCN1C(=O)Cc1ccccc1)C(C)(C)N(Cc1ccccc1)C2=O (centres undefined),95.4%,109%,85.3%,96.8%,103%,93.2%,104%,92.4%,101%,–
O=S(=O)(NCCNc1nccc(-c2c(-c3ccc(F)c(O)c3)nc3sccn23)n1)c1ccccc1,92.3%,64.6%,137%,113%,98.8%,67.8%,58.1%,-0.791% (active),27.7%,–
CC(=O)O[C@]1(C(C)=O)CC[C@H]2[C@@H]3C=C(Cl)C4=CC(=O)CC[C@]4(C)[C@H]3CC[C@@]21C,102%,101%,117%,98%,106%,96.1%,109%,90.6%,115%,–
O=c1[nH]nc(-c2ccc(Br)cc2)cc1Cc1ccc(O)cc1,105%,103%,91.9%,81.2%,105%,80.4%,87.1%,85.6%,97.4%,–
O=C(OC(OC(=O)c1cc(Cl)cc(Cl)c1)c1cccc2ccccc12)c1ccccc1 (centres undefined),106%,86.7%,99.3%,100%,98.3%,91.2%,102%,86.4%,92.3%,111
Cc1ccc(-c2c(Br)c(OC(=O)CO[C@@H]3C[C@H](C)CC[C@H]3C(C)C)c(-c3ccc(C)cc3C)c(Br)c2OC(=O)CO[C@H]2C[C@@H](C)CC[C@@H]2C(C)C)c(C)c1,99.6%,103%,85.6%,101%,99.1%,92.8%,55.3%,102%,94.4%,108
CN1CCN(CCCNc2nccc(-c3c(-c4ccc(F)c(O)c4)nc4sccn34)n2)S1(=O)=O,108%,57.7%,122%,114%,106%,86.9%,72.6%,11.5%,50.7%,12.8
N/C(=N\N=C\c1cc2ccccc2s1)N/N=C/c1cc2ccccc2s1,105%,108%,95.5%,97%,113%,97.4%,98%,95.3%,100%,–
Cc1ccccc1C(c1ccccc1)c1ccccc1C,95.6%,95.8%,79.5%,98.7%,99.3%,83.2%,77.8%,100%,94.9%,–
CS(=O)(=O)Nc1cc(-c2ccc3ncnc(Nc4ccc5[nH]ncc5c4)c3c2)cnc1Cl,79.4%,80.9%,15.5%,68.7%,64.9%,76.8%,81%,58.9%,66.2%,50.8
CCCNC(=O)Oc1ccc(/C(=C(\C)c2ccccc2)c2ccc(OCCN3CCCCC3)cc2)cc1,19.2%,4.11% (active),88.9%,79%,56.4%,57.1%,77.8%,70.6%,73.8%,–
CC(=O)N1N=C(c2cccc(Nc3ccncc3)c2)CC1c1ccccc1 (centres undefined),82.8%,33.2%,53.3%,91.8%,72.9%,75.9%,82%,86.7%,90.9%,–
CCN(CC)CCCC(C)Nc1cc(-c2cccc(OC(F)(F)F)c2)nc2ccc(N3CCCC3)cc12 (centres undefined),-14.1% (active),-24.1% (active),66.5%,24.2%,-58.4% (active),14.3%,-98.1% (active),-86.5% (active),-80.5% (active),–
COc1ccc(-c2c(-c3ccccc3)noc2N)cc1OC,100%,101%,101%,109%,98%,98.8%,97.3%,95%,105%,–
Cc1cn(-c2cc(C(=O)Nc3cccc(C#Cc4cccc5[nH]nc(N)c45)c3)cc(C(F)(F)F)c2)cn1,57.4%,18.5%,65.8%,76.2%,54.9%,75.3%,24.2%,12.2%,11%,–
Cc1cc(Nc2cccc(C(F)(F)F)c2)n2c(nc3ccccc32)c1C#N,12.2%,13.2%,59.4%,40.7%,11.6%,21.8%,4.24% (active),37.9%,59.6%,–
Brc1ccc(C2CC(c3cccc(Nc4ccncc4)c3)=NN2c2ccccc2)cc1 (centres undefined),13.5%,4.59% (active),79.6%,94.3%,32.1%,52.4%,82.2%,98.6%,53.4%,–
Cn1c(COC(=O)N2CCCCC2)nc2c(N3CCOCC3)nc(-c3ccccc3)nc21,-43% (active),-33.4% (active),-85.4% (active),17.7%,-70.9% (active),-57.5% (active),-95.6% (active),-92.7% (active),-90.4% (active),–
O=C1Nc2c(ccc(Cl)c2Cl)/C1=C/c1ccc([N+](=O)[O-])cc1,89.4%,99.2%,95.9%,81.3%,92.3%,95.3%,99.6%,102%,89.5%,–
